This is part of a sample that, as a whole, favours compounds with a hit. Of some 83,000 tested, about 20% had one in any assay.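 Percent growth is the endpoint: 0 to 100 indicates growth inhibition (40 means 60% inhibition), 0 means no net growth, and negative values indicate cell death.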 Unmarked numbers belong to inactive results. Activity calls are given as the source filed them.
test system: IGROV1 ovarian; experiment: NCI-60 one-dose screen, 48 h (100 = growth as untreated, 0 = no growth, -100 = all killed); conditions: 10 µM unless noted
Experimental: Growth inhibition of the IGROV1 human tumor cell line is measured as a screen for anti-cancer activity. Cells are grown in 96 well plates and exposed to the test compound for 48 hours. Compounds are tested at a single concentration, which is 10^-5 M for most compounds. The reported endpoint is percent growth (GI% or GIPRCNT), where numbers from 0 - 100% represent growth inhibition, and numbers from -100% - 0 represent cell death. For example, a value of 40 represents 60% growth inhibition. A value of 0 means no net growth occurred over the course of the experiment. A value of -40 indicates 40% of cells at the beginning of the experiment died by the end of the experiment. A value of -100 means all cells are dead at the end of the experiment.
NCI-60 Human Tumor Cell Lines Screen was performed using the standard one-dose NCI protocol, which is described in more detail at https://dtp.cancer.gov/discovery_development/nci-60/default.htm.
Compounds with GIPRCNT values below 10 were considered active. Activity score was based on GIPRCNT using the following formula: […]
Score is 0 for GIPRCNT values of 100 or above, 50 for GIPRCNT values of 0, and 100 for GIPRCNT values of -100.

Compound	growth
COc1c(O)cc2c(c1CC=C(C)C)OC(=O)c1c(cc(O)c(CC=C(C)C)c1O)O2	69.6%
CN1CCN(c2nc3scc(-c4ccccc4)c3c(=O)[nH]2)CC1	97.6%
Cc1sc2nc(N3CCCCC3)[nH]c(=O)c2c1C	107%
COc1cc(Cl)cc(-c2nn(-c3cccc(NC(=O)c4cc(C(F)(F)F)cc(C(F)(F)F)c4)c3)cc2-c2ccncc2)c1	100%
C[C@H]1O[C@@H](O[C@H]2[C@@H](O)C[C@H](O[C@H]3[C@@H](O)C[C@H](O[C@H]4CC[C@]5(C)C6CC[C@]7(C)[C@@H](C8=CC(=O)OC8)CC[C@]7(O)C6CC[C@@H]5C4)O[C@@H]3C)O[C@@H]2C)C[C@H](O)[C@@H]1O (stereo not given in full)	-38.8% (active)
CC(=O)Nc1c(Cl)cc2c(c1Cl)Cc1ccccc1-2	93%
COc1cccc(-c2nc3cc(NC(=O)c4ccc(Cl)c(C#N)c4)ccc3o2)c1	72.4%
CCOC(=O)CCN(c1c(Cl)ssc1=O)C(C)C	-5.46% (active)
COc1cc(-c2n[nH]nc2-c2ccccn2)cc(OC)c1OC	78.2%
O=C(O)C1C(c2ccccc2)c2ccccc2C(O)C1CO (stereo not given)	118%
Fc1ccc(-c2nn3c(-c4cc(C(F)(F)F)cc(C(F)(F)F)c4)nnc3s2)cc1	21.6%
Cc1nn(-c2ccccc2)cc1/C=C1\SC(N2CCCCC2)=NC1=O	68.1%
COc1cc(/C=C/C(=O)C(C(=O)/C=C/c2ccc(OC(=O)CCNc3nnc(C)s3)c(OC)c2)C(=O)CCNc2nnc(C)s2)ccc1OC(=O)CCNc1nnc(C)s1	-37.6% (active)
O=C(c1ccccc1)c1ccc(Oc2ccc([N+](=O)[O-])cc2[N+](=O)[O-])cc1	1.87% (active)
Cc1ncc(C(=O)Nc2ccc(CN3CCN(C)CC3)c(C(F)(F)F)c2)cc1C#Cc1cncc2ncccc12	24.9%
COc1ccc(-c2cnc(SCC(=O)Nc3ccc(-c4nc5ccccc5s4)cc3)n2-c2ccc(OC)cc2)cc1	91.5%
Cc1cc(C)c2c(N)c3cccc(C)c3nc2n1	-38.1% (active)
O=C(N/N=C/c1ccc(Cl)cc1Cl)c1ccccc1Nc1cccc(C(F)(F)F)c1	43.8%
COc1cc(-c2nc3sc4c(c3c(=O)[nH]2)CCCCCC4)cc(OC)c1OC	34.5%
COc1ccc2ncccc2c1Cc1c(OC)ccc2ncccc12	64.1%

Compound	growth
Cc1ccc(C(NC(=O)c2ccccc2)c2ccc3cccnc3c2O)cc1 (stereo not given)	17.1%
COc1ccc(NC(=O)[C@@H]2C[C@H]2c2ccccc2)c(C(N)=O)c1	-8.06% (active)
COc1cnc2c(c1)C(=O)c1c-2n(CCCN2CCCC2)c(=O)c2cc(F)ccc12	4.37% (active)
Cc1ccc(C2=Nc3c(ccc4c(C)c(C)c(=O)oc34)OC2)cc1	98.5%
COCCOCCOCCOCCOc1ccc2c(c1)C(=O)c1nc3ncccc3c(=O)n1-2	7.34% (active)
COP(=O)(OC)C(c1ccccc1)(c1ccccc1)c1ccccc1	-9.3% (active)
CC(C)=CCCC(C)c1ccc(C)c2c1OCN(CC1CCNCC1)C2 (stereo not given)	78.7%
O=C(c1ccccc1)C(CN1CCCCC1)c1ccccc1 (stereo not given)	56%
N#Cc1c(-c2ccccc2)cc(-c2ccccc2)n(CC(=O)O)c1=O	61.4%
O=C(N/N=C/c1cccc(O)c1O)c1ccccc1	6.87% (active)
COc1ccc(NS(=O)(=O)N2CCCCC2)cc1	110%
Cc1cc(Br)c(C)cc1Br	137%
CN1C(=O)C(C2=NN(C=O)C(c3ccc(F)cc3)C2)C(=O)N(C)C1=O (stereo not given)	104%
OCCCc1n(Cc2ccc3ccccc3c2)c2ccccc2[n+]1Cc1ccc2ccccc2c1	-42.2% (active)
COCCCNS(=O)(=O)c1ncnc2nc[nH]c12	142%
CCOC(=O)OCC(=O)[C@@]1(O)CC[C@H]2[C@@H]3CCC4=CC(=O)CC[C@]4(C)[C@H]3[C@@H](O)C[C@@]21C	87.5%
COc1ccc([N+](=O)[O-])c(S(=O)(=O)c2ccc(Cl)cc2)n1	97.1%
Nc1nc(Nc2ccccc2SSc2ccccc2Nc2nc(N)nc(C(Cl)(Cl)Cl)n2)nc(C(Cl)(Cl)Cl)n1	37%
Nc1nc2c(c(=O)[nH]1)C1(C(=O)Nc3ccccc31)c1c(nc(N)[nH]c1=O)N2	101%
COc1cc(OC)c2c(c1Cl)O[C@]1(C2=O)C(OCc2ccccc2)=CC(=O)C[C@H]1C	3.14% (active)

— PubChem BioAssay (NCI)
